High-throughput results (PubChem BioAssay)
Only some compounds are listed: those with a hit (about 3.1% of all), similar ones and a draw of the others.
MBD2 DNA inh: inhibitors of MBD2 binding to methylated DNA, primary screen, biochemical, TR-FRET, DNA-binding domain, human. MBD2 binding to methylated oligonucleotide. 370,000 compounds, 0.31% hits. AID 686964, 2013. inhibition, % at 4.4 µM; in the data active = inhibition above about 13%
Rin1 Abl inh: inhibitors of Rin1-Abl protein binding, primary screen, biochemical, TR-FRET; AID 588664, 2011; Tyrosine-protein kinase ABL1 (Homo sapiens) + Ras and Rab interactor 1 (Homo sapiens), …; 360,000 compounds, 0.4% hits; inhibition, % at 7.35 µM; in the data active = inhibition above about 5%, passing the limit was not always enough
proKLK7 act: proKLK7 zymogen activators, primary screen, biochemical, fluorescence intensity; Kallikrein-7 (Homo sapiens), P49862; purified proKLK7, EDANS-DABCYL substrate fluorescence; 100% is mature enzyme control, 0% vehicle; activation, % at 7 µM; 370,000 compounds, 0.9% hits;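 active = activation above the mean of all tested compounds plus 3 SD, computed per campaign excluding outliers beyond control limits, cut at about 13% in these data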
LEDGF integ inh: blockers of LEDGF/p75-dependent integrase strand transfer – biochemical, TR-FRET, high throughput, primary screen; HIV-1 integrase (with human LEDGF/p75); TR-FRET IN-LEDGF/p75 DNA integration, Eu/Cy5; inhibition, % at 3.7 µM; 370,000 compounds, 0.64% hits; AID 743269, 2014;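 active = inhibition above the screen-wide mean plus 3 SD, cut at about 13% in these data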;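 also: signal is the Cy5 over europium emission ratio at 671 and 618 nm; 0% = plate median of compound wells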
UHRF1 binding: UHRF1 methylated DNA binding inhibitors, primary screen, counter-screen for MBD2 inhibitor project, biochemical, TR-FRET, human UHRF1, single concentration. 370,000 compounds, 0.75% hits. inhibition, % at 4.4 µM. E3 ubiquitin-protein ligase UHRF1 (Homo sapiens), Q96T88. AID 687016, 2013. UHRF1 binding to methylated oligo; in the data active = inhibition above about 21%;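 also: UHRF1 SRA domain binding a hemimethylated CpG hairpin DNA probe; 0% = median of test compound wells and 100% = reference inhibitor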
Neddylation inh: inhibitors of cullin neddylation, primary screen, biochemical, TR-FRET, uHTS, NAE and Ubc12. NEDD8-conjugating enzyme Ubc12 (Homo sapiens) + NEDD8-activating enzyme E1 regulatory …. calls only at 25 µM. 360,000 compounds, 0.58% hits. AID 651699, 2012; in the data active = inhibition above about 36%
Target sequence (P61081 whole entry, looked up): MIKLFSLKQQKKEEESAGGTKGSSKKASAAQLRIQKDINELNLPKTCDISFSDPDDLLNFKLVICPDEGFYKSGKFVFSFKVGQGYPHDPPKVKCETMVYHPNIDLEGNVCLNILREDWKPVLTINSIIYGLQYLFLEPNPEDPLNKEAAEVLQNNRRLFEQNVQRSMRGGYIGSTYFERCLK
Target sequence (Q13564 whole entry, looked up): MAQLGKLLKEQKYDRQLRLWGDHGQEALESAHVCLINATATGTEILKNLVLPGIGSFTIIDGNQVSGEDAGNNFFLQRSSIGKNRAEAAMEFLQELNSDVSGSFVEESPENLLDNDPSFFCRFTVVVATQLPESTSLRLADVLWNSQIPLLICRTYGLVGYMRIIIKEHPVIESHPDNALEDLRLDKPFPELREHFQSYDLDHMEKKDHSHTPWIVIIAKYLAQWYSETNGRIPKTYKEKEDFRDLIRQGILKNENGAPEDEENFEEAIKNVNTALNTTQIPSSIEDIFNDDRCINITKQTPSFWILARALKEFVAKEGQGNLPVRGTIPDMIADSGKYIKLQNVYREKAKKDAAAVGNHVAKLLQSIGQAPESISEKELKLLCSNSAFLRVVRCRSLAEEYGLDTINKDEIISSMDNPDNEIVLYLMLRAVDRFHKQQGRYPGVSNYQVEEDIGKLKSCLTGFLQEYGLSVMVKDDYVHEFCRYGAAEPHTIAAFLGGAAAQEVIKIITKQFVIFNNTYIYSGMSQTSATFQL
proKLK7 act conf: proKLK7 zymogen activators, confirmation, biochemical, fluorescence intensity, triplicate | 3,200 compounds, 68% hits | activation, % at 7 µM | shares compounds with proKLK7 act | purified proKLK7, EDANS-DABCYL substrate fluorescence; scaled: vehicle 0, mature enzyme 100 | AID 686949, 2013;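 active = activation, as change over the incubation, above the mean of all tested compounds plus 3 SD, cut at about 13% in these data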
EDANS interfere: EDANS-DABCYL substrate optical interference, artefact control for kallikrein-7 zymogen activator project, biochemical, fluorescence intensity, high throughput; shares compounds with proKLK7 act; no enzyme, 4 h; solvent 0%, active enzyme control 100%; activation, % at 7 µM; 3,200 compounds, 80% hits;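 active = activation above the all-compound mean plus 3 SD, ignoring values outside control-based bounds, cut at about 4.8% in these data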;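 also: value is the 4 h activation minus the activation read at time zero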
An asterisk follows results filed as active; i = inactive; · = not tested or not shown.

SMILES	MBD2 DNA inh	Rin1 Abl inh	proKLK7 act	LEDGF integ inh	UHRF1 binding	Neddylation inh	proKLK7 act conf	EDANS interfere
Cc1ccc(CC(=O)OC(C)C(=O)NC2CCCCC2C)cc1C (configuration not stated)	-7	7	-1	-3	1	i	·	·
Cc1cc(C)c(C#N)c(SCC(=O)Nc2nonc2N)n1	1	-1	40*	-3	2	i	74*	72*
COc1ccc(C(C(=O)N(C)C2CCCC2)N(Cc2ccc(F)cc2)C(=O)c2csc(-c3ccccc3)n2)cc1OC (configuration not stated)	4	·	0	-3	-1	·	·	·
Cc1ccc(S(=O)(=O)c2cc3c(=O)n4ccccc4nc3n(C)c2=N)cc1C	-2	-2	1	1	-1	·	·	·
COCCCNC(=O)C[C@H]1C[C@H](C(=O)N2CCOCC2)[C@@]2(CCC3CCCC3)c3[nH]c4cc(-c5ccco5)ccc4c3CCN2C1=O	0	1	23*	-1	2	·	13*	18*
Cc1nc(-c2ccc(S(=O)(=O)N3CCCCCC3)cc2)cs1	0	0	0	0	2	i	·	·
CC1(C2CC2)NC(=O)N(CC(=O)Nc2ccccc2-c2ccccc2)C1=O (configuration not stated)	1	-2	0	0	2	i	·	·
c1cc2c3c(cccc3c1)C(N1CCCCCC1)=N2	-2	-4	52*	3	1	i	7	9.4*
CC(C)n1nccc1NC(=O)COC(=O)c1ccc(NC(N)=O)cc1	-1	2	1	1	3	i	·	·
CCCCNC(=O)C1C(c2ccc(C(F)(F)F)cc2)=Nc2ccccc2N1C(=O)c1ccc2nc(C)[nH]c2c1 (configuration not stated)	-3	·	92*	-3	0	·	-142	-108
O=C(CN1CCN(C2CCCCC2)CC1)c1ccc2cc[nH]c2c1	-3	3	22*	0	-2	·	20*	20*
COc1ccc(-c2ccc(C3C(C#N)=C(N)Oc4n[nH]c(C)c43)o2)cc1 (configuration not stated)	-7	-5	14*	2	-7	i	9	9.0*
CC1CN(CC(=O)Nc2nc(-c3ccc(Cl)cc3)cs2)CC(C)O1 (configuration not stated)	2	-1	50*	3	-3	i	1	1
O=C(O)c1ccc2cccc(O)c2n1	-5	3	0	8	0	i	·	·
CCC1CN(C)C2Cc3c([nH]c4ccccc34)C(=O)CC1C2C(=O)OC (configuration not stated)	-1	-2	13*	1	-2	·	7	8.1*
COc1cc(C=Nc2ccccc2C(=O)Nc2ccccc2)cc(OC)c1OC	-1	2	19*	1	2	·	18*	22*
Cc1ccc(-c2cn3cccnc3n2)cc1	5	1	85*	0	0	·	64*	69*
Cc1ccc(CN2CCN(CC3CC4C=CC3C4)CC2)cc1 (configuration not stated)	2	2	-1	-5	-2	i	·	·
CCNC(=O)Nc1ccc2c(c1)c(=O)n(C)n2CC=C(C)C	0	-4	40*	0	1	·	33*	31*
COc1ccc(S(=O)(=O)N(C)c2ccc(C(=O)Nc3ccccc3C(=O)N3CCOCC3)cc2)cc1OC	3	2	-1	-1	2	i	·	·
O=C(OCC#CCSc1nnc(-c2cccc3ccccc23)o1)c1ccc(F)c(F)c1	-2	·	·	1	-3	·	·	·
Cc1ccc(/C=C2\Oc3c(ccc(O)c3CN3CCN(CCO)CC3)C2=O)cc1	-11	-2	96*	-5	-11	i	79*	73*
